# Measured values published in ChEMBL document CHEMBL3988442, “University of Dundee, Small-Polar-MMV Screening Library” (2021).
# Species on record: Homo sapiens
# Experiment: To identify inhibition of the IFN signalling (Jak-Stat) pathway via expression of an eGFP reporter gene under the control of an IFN-stimulated response element (ISRE) containing MxA promoter.
# Format: functional
# Parameters: scale not given: direction of the effect not stated beside the values
# Conditions: 30 µM
row,SMILES,Percent Effect
1,COCCn1ccc(NC(=O)Nc2cccnc2)n1,21.2%
2,CCN(C(=O)CCCOc1ccccc1F)c1ccncc1,11.9%
3,O=C(NC1CC1)[C@@H]1CCO[C@@H]2CCN(C3CCOCC3)C[C@@H]21,-21.6%
4,Cc1nc(C)n(CC2CCCN(c3ncnc4sccc34)C2)n1 (stereo not given),65.9%
5,Cc1nn(C)c(Cl)c1C1CCCN1C(=O)c1cc(Cl)c[nH]1 (stereo not given),2.15%
6,COc1c(C2CCCN2Cc2csc(C(C)C)n2)c(C)nn1C (stereo not given),37.8%
7,CNc1cncc(C2CCCN2Cc2ccccn2)n1 (stereo not given),-2.5%
8,CC(=O)Nc1nc(C(=O)N2CCCC2Cn2cc(C)cn2)cs1 (stereo not given),26.6%
9,O=C(NCCN1CCCCCC1=O)c1ccn(-c2ccc(F)cc2)n1,24.8%
10,O=C(NCCCn1cccn1)N1CCCC1c1ccncc1 (stereo not given),25.4%
11,CC(C)c1nnc(NC(=O)NCc2ccnc(N(C)C)c2)s1,30.7%
12,CC(NC(=O)N(C)Cc1ccc(Cl)s1)c1ccccn1 (stereo not given),14.4%
13,CCc1nnc2n1CCN(C(=O)c1cnc3ccccc3n1)C2,-6.01%
14,O=C(c1ccccc1N1CCOCC1)N1CCCC(n2cccn2)C1 (stereo not given),12.4%
15,CSc1ccc(NC(=O)Nc2ccc3c(c2)N(S(C)(=O)=O)CC3)cc1,30.8%
16,OCC1CCCN1c1cc(NCCc2c[nH]c3ccccc23)ncn1 (stereo not given),35.3%
17,CC1CCN(C(CNC(=O)CCn2cccn2)c2cccs2)CC1 (stereo not given),4.2%
18,CSCC[C@H](N)C(=O)NCc1cc2n(n1)CCCN(C(=O)C1CCC1)C2,-24.3%
19,COC(=O)c1ccc(N2CCN(C(=O)c3ccncc3)C(C)C2)cc1 (stereo not given),20.8%
20,Cc1cccnc1NCCNC(=O)[C@H]1CNC[C@@H](C(=O)N2CCCC2)C1,-27.6%

row,SMILES,Percent Effect
1,Cc1ccccc1CNC(=O)Cc1c(C)nc2cc(=O)[nH]n2c1C,2.25%
2,CC(Cn1ccnc1)NC(=O)C1(c2ccc(F)cc2)CC1 (stereo not given),-2.07%
3,O=C1NC(c2ccccc2)=N[C@@]12CC[C@@H]1CN(Cc3ccco3)C[C@@H]12,4.89%
4,Cc1nc(CO[C@@H]2CN(Cc3cnn(C)c3)[C@@H]3COC[C@@H]32)cs1,2.98%
5,COCC(=O)N1CCC[C@]2(C(=O)N(C)C)CN(c3ccccn3)C[C@@H]2C1,-8.04%
6,O=C(c1ccc(Br)o1)N1CCCC(n2cncn2)C1 (stereo not given),7.55%
7,CCCOc1ccc(NC(=O)NCCC(=O)N(C)C)cc1Cl,12.8%
8,COCCNC(=O)C1(c2ccccc2C)CCOCC1,13.2%
9,O=C(CN1CCN(CC(O)C2CC2)CC1)NCc1ccc(F)cc1 (stereo not given),22.2%
10,Cc1cnn(CCNCc2nc(COc3ccc(F)cc3)no2)c1,11.9%
11,CN(C)C(=O)Cc1nc(CN2CCn3c(nnc3C3CC3)C2)cs1,7.25%
12,CC(C)c1ncc2c(n1)CN(Cc1nc(-c3cccs3)no1)CC2,19.6%
13,Cc1n[nH]cc1CNc1ccc2c(c1)N(C(=O)OC(C)(C)C)CCC2,4.68%
14,CCn1cc(N2Cc3nc(N)ncc3C2=O)cn1,2.34%
15,Cc1cccc(-c2ccc(C(=O)NCC(C)(C)C(N)=O)c(=O)[nH]2)c1,0.882%
16,CN(C)C(=O)CN1CCCC2(CCN(c3ccsc3)C2=O)C1 (stereo not given),14.6%
17,Cc1nc(N2CCCC2)ncc1-c1cc(O)nc(N2CCCC2)n1,-0.506%
18,O=C(c1ccc(C2CCCO2)s1)N1CCS(=O)(=O)CC1 (stereo not given),6.53%
19,OC(CN1CCN(Cc2nnc(C3CC3)o2)CC1)c1ccccc1 (stereo not given),17.6%
20,CC(=O)c1cc(CC(=O)NCc2ccc(CN(C)C)cc2)cs1,1.37%
